miR-122 inh – miR-122 suppressors via Renilla sensor increase, primary screen, cell-based, Huh7 psiCHECK-miR122, Renilla luciferase, single point | 48 h | activation, % at 12.5 µM | hit rate 0.14% among 340,000 | AID 623901, 2012;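 active = mean activation of 30% or more, with every replicate also reaching 30%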;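 note: 0% = median of neutral control wells and 100% = median of positive control wells; higher luciferase signal means stronger suppression of miR-122 activity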
* = called active by the depositor. Only a selection was taken, and hits are over-represented in it overall.

SMILES	miR-122 inh
COc1ccccc1CNc1nc(NCC2CC2)nc2ccsc12	43*
CC(C)CC#Cc1ccc2c(c1)O[C@H](CN(C)C(=O)C1CCOCC1)[C@H](C)CN([C@@H](C)CO)S2(=O)=O	23
C[C@@H]1CN([C@H](C)CO)C(=O)c2cc(/C=C/c3ccccc3)cnc2O[C@@H]1CN(C)Cc1cccc(C(=O)O)c1	7
COCC(=O)N(C)C[C@@H]1Oc2cc(-c3cccc(F)c3)ccc2S(=O)(=O)N([C@@H](C)CO)C[C@@H]1C	2
C[C@@H]1CN([C@H](C)CO)S(=O)(=O)c2ccc(-c3ccc(C(=O)N(C)C)cc3)cc2O[C@@H]1CN(C)C(=O)C1CCOCC1	20
CNC[C@@H]1Oc2cc(C#Cc3cccc(F)c3)ccc2S(=O)(=O)N([C@H](C)CO)C[C@H]1C	-13
C[C@@H]1CN([C@H](C)CO)C(=O)c2cc(C#Cc3cccc(F)c3)cnc2O[C@H]1CN(C)C(=O)C1CC1	-4
CCCNC(=O)NC[C@@H]1[C@@H](c2ccc(C3=CCCC3)cc2)[C@H](CO)N1C(=O)CC	-343
CCCNC(=O)N(C)C[C@H]1Oc2ncc(C#CCC(C)C)cc2C(=O)N([C@H](C)CO)C[C@@H]1C	-2
COc1ccc(NS(=O)(=O)c2cc(NC(=O)c3ccc(F)cc3)ccc2OC)cc1	-108
C[C@H]1CN([C@@H](C)CO)C(=O)c2cc(/C=C/c3ccccc3)cnc2O[C@@H]1CN(C)C(=O)c1cccnc1	2
C[C@@H](O)C#Cc1cnc2c(c1)C(=O)N([C@@H](C)CO)C[C@H](C)[C@H](CN(C)C(=O)CN(C)C)O2	2
C[C@H](O)C#Cc1cnc2c(c1)C(=O)N([C@@H](C)CO)C[C@@H](C)[C@@H](CN(C)Cc1cncnc1)O2	1
CN(C)CCCNC(=O)C[C@@H]1CC[C@H]2[C@H](COc3ccc(NC(=O)c4cccc(F)c4)cc3C(=O)N2C)O1	42*
Cc1cc(C)nc(NS(=O)(=O)c2ccc(NC(=S)NC(=O)C3CCCC3)cc2)n1	62*
CC(C)C#Cc1cnc2c(c1)C(=O)N([C@H](C)CO)C[C@H](C)[C@@H](CN(C)C(=O)CC1CC1)O2	-5
CO[C@@H]1CN(C)C(=O)c2ccc(NC(=O)Nc3ccc(Cl)cc3)cc2OC[C@@H](C)N(C)C[C@@H]1C	-6
CCCNC(=O)C[C@H]1CC[C@@H]2[C@@H](COc3ccc(NC(=O)c4ccc(C(F)(F)F)cc4)cc3C(=O)N2C)O1	45*
C[C@H](CO)N1C[C@H](C)[C@H](CN(C)C(=O)Nc2ccc3c(c2)OCO3)Oc2ncc(-c3ccc(F)cc3)cc2C1=O	-24
CO[C@H]1CN(C)C(=O)c2cc(NC(=O)Nc3ccccc3)ccc2OC[C@@H](C)NC[C@H]1C	0
COCC(=O)NC[C@H]1[C@H](c2ccccc2)[C@@H](CO)N1C(=O)c1ccccc1	-100
CC(C)C#Cc1cnc2c(c1)C(=O)N([C@H](C)CO)C[C@@H](C)[C@@H](CN(C)Cc1ccccn1)O2	5
CCC(=O)Nc1ccc2c(c1)C(=O)N(C)C[C@@H](OC)[C@@H](C)CN(C(C)=O)[C@@H](C)CO2	-3
CC(=O)N(C)C[C@@H]1Oc2cc(C#CC3(O)CCCC3)ccc2S(=O)(=O)N([C@@H](C)CO)C[C@@H]1C	10
COc1ccc(NS(=O)(=O)c2cc(NS(=O)(=O)c3cccs3)ccc2C)cc1	-94
SMILES	miR-122 inh
CN1C(=O)c2cc(NC(=O)c3ccc(C(F)(F)F)cc3)ccc2OC[C@@H]2O[C@@H](CC(=O)NC3Cc4ccccc4C3)CC[C@@H]21	55*
CN(C)CCNc1ncnc2c1sc1nc(-c3ccccc3)c3c(c12)CCCC3	35*
C[C@H]1CN([C@@H](C)CO)C(=O)c2cc(/C=C/c3ccccc3)cnc2O[C@@H]1CN(C)C(=O)c1cccc(F)c1	-18
COc1ccccc1N(CC(=O)N1CCCCC1C)S(=O)(=O)c1ccc(Cl)cc1 (configuration not stated)	-128
C[C@@H]1CN([C@H](C)CO)C(=O)c2cc(C#Cc3ccccc3)cnc2O[C@H]1CN(C)Cc1ccccn1	-2
C[C@@H]1CN([C@H](C)CO)S(=O)(=O)c2ccc(C#Cc3ccccc3)cc2O[C@H]1CN(C)C(=O)Nc1ccccc1	-1
COc1ccc(NC(=O)Nc2ccc3c(c2)OC[C@@H](C)NC[C@H](C)[C@@H](OC)CN(C)C3=O)cc1	-1
C[C@H]1CN([C@@H](C)CO)C(=O)Cc2cc(NS(=O)(=O)c3ccc(F)cc3)ccc2O[C@H]1CN(C)Cc1ccc(C(=O)Nc2ccccc2N)cc1	-114
COc1ccccc1-c1ccc2c(c1)O[C@H](CN(C)C(C)=O)[C@@H](C)CN([C@H](C)CO)S2(=O)=O	4
CCC(=O)N(C)C[C@H]1Oc2cc(C#Cc3cccnc3)ccc2S(=O)(=O)N([C@H](C)CO)C[C@@H]1C	-10
O=C(C[C@@H]1C[C@H]2c3cc(NS(=O)(=O)c4ccc(F)cc4)ccc3O[C@H]2[C@H](CO)O1)NCc1ccc(-c2ccccc2)cc1	-111
CCCC(=O)Nc1ccc2c(c1)C(=O)N(C)[C@@H]1CC[C@H](CC(=O)NCCN3CCCCC3)O[C@H]1CO2	50*
C[C@H](CO)N1C[C@H](C)[C@@H](CN(C)CC2CCCC2)Oc2ncc(C#Cc3cccc(F)c3)cc2C1=O	6
CCCCN(CCCC)C(=O)CN(C)S(=O)(=O)c1ccc2c(c1)n(C)c(=O)c(=O)n2C	50*
C[C@@H]1CN([C@@H](C)CO)C(=O)c2cc(C#CC3(O)CCCC3)cnc2O[C@@H]1CN(C)C(=O)C1CCCCC1	2
CCC(=O)N(C)C[C@@H]1Oc2ncc(C#CC3(O)CCCC3)cc2C(=O)N([C@@H](C)CO)C[C@H]1C	-8
C[C@H](CO)N1C[C@H](C)[C@@H](CN(C)C(=O)CN2CCOCC2)Oc2cc(C#Cc3cccc(F)c3)ccc2S1(=O)=O	3
CCCNC(=O)N(C)C[C@H]1Oc2cc(C#Cc3cccc(F)c3)ccc2S(=O)(=O)N([C@@H](C)CO)C[C@H]1C	3
CCC(=O)N(C)C[C@H]1Oc2ncc(C#C[C@H](C)O)cc2C(=O)N([C@@H](C)CO)C[C@@H]1C	-1
C[C@@H]1CN([C@H](C)CO)C(=O)c2cc(-c3cccnc3)cnc2O[C@H]1CN(C)S(C)(=O)=O	-2
CCC(=O)Nc1ccc2c(c1)OC[C@H](C)N(C(=O)c1ccncc1)C[C@@H](C)[C@@H](OC)CN(C)C2=O	1
C[C@@H]1CN([C@H](C)CO)C(=O)c2cc(C3=CCCCC3)cnc2O[C@@H]1CN(C)C(=O)Cc1ccccc1	0
C[C@@H]1CN([C@H](C)CO)C(=O)c2cc(-c3cccc(F)c3)cnc2O[C@H]1CN(C)C(=O)c1ccccn1	4
CC(C)CC#Cc1cnc2c(c1)C(=O)N([C@H](C)CO)C[C@@H](C)[C@H](CN(C)C(=O)Nc1ccccc1F)O2	-14
C[C@@H]1CN([C@H](C)CO)C(=O)c2cc(C#Cc3cccc(F)c3)cnc2O[C@@H]1CN(C)CC1CCOCC1	0
COCC(=O)N(C)C[C@H]1Oc2ncc(C#Cc3ccncc3)cc2C(=O)N([C@H](C)CO)C[C@@H]1C	-7
COCC#Cc1cnc2c(c1)C(=O)N([C@H](C)CO)C[C@@H](C)[C@@H](CN(C)C(=O)Nc1ccc(OC)cc1)O2	0
C[C@@H]1CN([C@H](C)CO)C(=O)Cc2cc(NC(=O)Nc3ccccc3)ccc2O[C@@H]1CN(C)C(=O)Nc1cccc2ccccc12	-97

Screens from PubChem.
